From PubChem
DRD3 antagonist = qHTS of D3 Dopamine Receptor Antagonist: qHTS; D(3) dopamine receptor (Homo sapiens), P35462; D3R cells, DiscoveRx beta-arrestin luminescence, antagonist mode; active compounds read low; max response, negative = inhibition, %; actives 2.5% (n = 360,000); in the data active = max response below about -50%; inconclusive = no clear call, values can overlap the other calls; note: % is set by controls: 0 for no effect and ±100 for the full control effect
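Cells plated overnight at 1500 cells/well, then exposed to library compounds with dopamine controls for 90 minutes at 37 degrees C. DiscoveRx reagent added for 30–60 minutes at room temperature; luminescence read, quantitative HTS format.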
BRCA1 expr act = qHTS Assay to Identify Small Molecule Activators of BRCA1 Expression; MCF7-BRCA1-FFLuc reporter, luminescence, 48 h; response scale: scaled: vehicle 0%, 10 µM genistein 100%; Potency, µM (top dose mostly 46.1 µM), for the others: at the top dose activation, most hits filed as activators; actives 1.1% (n = 380,000); note: potency is the fitted concentration of half-maximal effect; nearly all actives have a fitted effect of over 80% in size
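Cells: MCF7-BRCA1-FFLuc, 2000/well. Exposure: 48 h, 37 °C, 5% CO2. Read: luminescence, 15 min post-substrate. Controls: genistein 10 microM (maximal activation), DMSO (neutral).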
RGS4 inh = Inhibitors of Regulator of G Protein Signaling (RGS) 4: qHTS; Transcreener GDP fluorescence polarization, RGS4-accelerated GTP hydrolysis; Regulator of G-protein signaling 4 (Homo sapiens), P49798; Potency, µM (doses to about 114 µM), for the others: at the highest dose activity change, negative = inhibition, most hits filed as inhibitors; actives 0.039% (n = 390,000); note: potency is the fitted concentration of half-maximal effect; % is set by controls: 0 for no effect and ±100 for the full control effect; nearly all actives have a fitted effect of over 75% in size
Target sequence (P49798 whole entry, looked up): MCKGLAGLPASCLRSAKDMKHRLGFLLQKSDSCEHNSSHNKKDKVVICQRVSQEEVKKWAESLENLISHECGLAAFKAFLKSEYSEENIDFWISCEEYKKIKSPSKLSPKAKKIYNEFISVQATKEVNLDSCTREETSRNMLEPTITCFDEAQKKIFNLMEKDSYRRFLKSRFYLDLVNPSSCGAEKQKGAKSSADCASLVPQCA
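MLSMR compounds (23 nl, pin-transferred) preincubated 10 min at room temperature with a 500nM (2x) first reagent, then RGS4 at 900nM (2x) plus Transcreener GDP mix added; fluorescence polarization (620/688 nm) read before and after 90 min at 30 °C.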
B2AR arrestin = qHTS assay of beta-arrestin-biased ligands of beta2-adrenergic receptor | Beta-2 adrenergic receptor (Homo sapiens), P07550 | beta-arrestin recruitment to beta2AR, cell-based reporter | Potency, µM (doses to about 46.1 µM), inactives show at the highest dose activation, actives largely listed as activators | actives 0.02% (n = 330,000) | AID 492947, 2010;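 note: potency is the fitted concentration of half-maximal effect; 0% = DMSO controls and full agonism = EC100 isoproterenol or metaproterenol; nearly all actives have a fitted effect of over 65% in size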
Target sequence (P07550 whole entry, looked up): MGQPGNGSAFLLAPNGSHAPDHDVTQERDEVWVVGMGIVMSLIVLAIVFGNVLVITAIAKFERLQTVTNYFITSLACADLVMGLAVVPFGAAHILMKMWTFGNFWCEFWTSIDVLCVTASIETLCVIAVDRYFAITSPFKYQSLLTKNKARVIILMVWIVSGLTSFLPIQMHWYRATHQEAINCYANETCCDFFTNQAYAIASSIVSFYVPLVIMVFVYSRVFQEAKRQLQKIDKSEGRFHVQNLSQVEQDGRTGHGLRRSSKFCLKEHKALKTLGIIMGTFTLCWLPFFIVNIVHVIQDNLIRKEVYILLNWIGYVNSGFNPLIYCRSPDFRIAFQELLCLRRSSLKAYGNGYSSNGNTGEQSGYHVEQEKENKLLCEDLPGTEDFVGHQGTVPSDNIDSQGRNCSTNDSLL
D3 ag = qHTS of D3 Dopamine Receptor Agonist: qHTS. D(3) dopamine receptor (Homo sapiens), P35462. D3R DiscoveRx beta-arrestin cells, luminescence, 90 min. max activation, %. actives 0.58% (n = 410,000); in the data active = max activation above about 30%; note: 0% is about no effect
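Agonist-mode cell screen: cells plated at 1500/well and incubated overnight at 37 °C, then exposed to library compounds for 90 min at 37 °C. Detection reagent was added for 30–60 min at room temperature, and luminescence was read.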
PTHR1 ag = qHTS for PTHR1 Agonists: Primary Screen; Parathyroid hormone/parathyroid hormone-related peptide receptor (Homo sapiens), Q03431; HEK293 GP2 PTHR1 cells, GloSensor cAMP luminescence, 1 h; Potency, µM (highest dose often 115 µM), for inactives: at the top dose activation, hits mostly activators; actives 0.075% (n = 410,000); note: potency is the fitted concentration of half-maximal effect; nearly all actives have a fitted effect of over 55% in size
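HEK-293-derived GP2 cells expressing PTHR1 and a GloSensor cAMP reporter, 3,000/well, plated overnight, given luciferin plus IBMX (each 0.5 mM as added) for 1 h at 37 °C, then compound for 1 h at 37 °C. Luminescence was read after 15 min at room temperature.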
The depositor's hits bear a star; ! = a repeat was not active; [ ] = remark or other dose. An excerpt weighted towards active compounds, which were near 3.7% of everything screened. Unless noted, calls come from the whole dose curve; as a rule, active = well fitted curve in the direction sought with a large enough effect; inconclusive = small, poorly fitted or top-dose-only effect, or another doubt; inactive = no such curve, though single readings can be large; an effect the other way counts as inactive or inconclusive.

`C=CC[n+]1c(-c2ccc(Cl)cc2Cl)csc1Nc1c(C)n(C)n(-c2ccccc2)c1=O` gave DRD3 antagonist -81*, BRCA1 expr act -85%, RGS4 inh -8%, B2AR arrestin 6%, D3 ag -27 and PTHR1 ag -44%.
CCOc1cc(NC(=O)C2CCCCC2)c(OCC)cc1NC(=O)c1ccccn1 was read as DRD3 antagonist 17, BRCA1 expr act 1%, RGS4 inh -7%, B2AR arrestin -1%, D3 ag 49* and PTHR1 ag -7%.
For Brc1ccc2nc(-c3ccco3)c(CC3CCCCC3)n2c1 the results were DRD3 antagonist 0, BRCA1 expr act -24%, D3 ag -19 and PTHR1 ag inactive.
CC(C)(C)NC(=O)c1ccc(Sc2ccccc2)c([N+](=O)[O-])c1 was read as DRD3 antagonist -50*, BRCA1 expr act -28%, RGS4 inh -16%, B2AR arrestin 0%, D3 ag -4 and PTHR1 ag -26%.
O=C(NCc1ccncc1)[C@@H]1CCCN1C(=O)[C@H]1CCCN1 was read as DRD3 antagonist 20, BRCA1 expr act 2%, D3 ag 2 and PTHR1 ag inactive.
`CCN(CC)CCOC(=O)c1ccc(NC(=O)CCCN2C(=O)/C(=C\c3cccs3)SC2=S)cc1` gave DRD3 antagonist -109*, BRCA1 expr act -4%, RGS4 inh -11%, B2AR arrestin -1%, D3 ag -24 and PTHR1 ag inactive.
`Cc1cc(C)c(O)c(CN(C)Cc2cc(Cl)cc(Cl)c2O)c1` gave DRD3 antagonist 17, BRCA1 expr act -81%, RGS4 inh 0%, D3 ag 41* and PTHR1 ag -54%.
Screening O=C(NC1CCCCC1)C(c1ccccn1)N(C(=O)c1csnn1)c1ccccc1 (stereo unspecified) returned DRD3 antagonist -5, BRCA1 expr act -3%, RGS4 inh -10%, B2AR arrestin 0%, D3 ag -2 and PTHR1 ag inactive.
`CCOC(=O)C1=C(C)N(C[C@@H]2CC[C@@H](Cc3ccc4cc(OC)ccc4c3)O2)C(=O)NC1c1ccc(OC)cc1` (stereo partly specified) gave DRD3 antagonist 0, BRCA1 expr act -20%, RGS4 inh 15%, B2AR arrestin -2%, D3 ag 1 and PTHR1 ag -59%.
For COc1ccccc1NC(=O)Nc1nnc([C@@H]2C[C@H](O)[C@@H](CO)O2)s1 the results were DRD3 antagonist inconclusive, BRCA1 expr act 17%, D3 ag -8 and PTHR1 ag inactive.
Screening CC1CCN(CCC(=O)N2CCCc3c2c(=O)oc2ccc(O)cc32)CC1 returned DRD3 antagonist -63*, BRCA1 expr act -25%, RGS4 inh 6%, B2AR arrestin 1%, D3 ag -8 and PTHR1 ag -12%[57.5 µM].
`COc1c(Br)cc2c(C)c(C(=O)O)oc2c1Br` gave DRD3 antagonist -15, BRCA1 expr act -3%, RGS4 inh 3%, B2AR arrestin 0%, D3 ag 33* and PTHR1 ag 18%.
`OC(c1ccccc1)c1nc(/C=C/c2ccccc2)cs1` (stereo unspecified) gave DRD3 antagonist 38, BRCA1 expr act 10µM*, D3 ag 6 and PTHR1 ag -7%.
Screening CCO[C@@H]1OC(C(=O)N2CCOCC2)=C[C@H](c2ccccc2)[C@H]1CCCO returned DRD3 antagonist -65*, BRCA1 expr act 7%, RGS4 inh 6%, B2AR arrestin 0%, D3 ag -1 and PTHR1 ag -7%.
CCOc1c2ccc(C(=O)NCCc3cccs3)cc2nn1CC was read as DRD3 antagonist 1, BRCA1 expr act inconclusive, RGS4 inh -16%, B2AR arrestin -1%, D3 ag -25 and PTHR1 ag -22%.
For O=C(CSc1nnc(-c2cccs2)o1)c1cccs1 the results were DRD3 antagonist -7, BRCA1 expr act 92%, RGS4 inh -6%, B2AR arrestin 1%, D3 ag 4 and PTHR1 ag -11%[57.5 µM].
For O=C(NCc1ccc(-c2csnn2)cc1)c1cc(Cl)cc(Cl)c1 the results were DRD3 antagonist 0, BRCA1 expr act 5%, RGS4 inh -4%, B2AR arrestin -1%, D3 ag -6 and PTHR1 ag inactive.
`C[C@@H]1CN([C@@H](C)CO)C(=O)CCCn2nncc2CO[C@@H]1CN(C)C(=O)Nc1ccc(C(F)(F)F)cc1` gave DRD3 antagonist 15, BRCA1 expr act 3%, D3 ag 6 and PTHR1 ag -18%.
COc1ccc(CCN2CC(C(=O)NCc3nc4ccccc4n3C)CCC2=O)cc1 (stereo unspecified) was read as DRD3 antagonist 6, BRCA1 expr act 18%, RGS4 inh 13%, B2AR arrestin 0%, D3 ag -3 and PTHR1 ag inactive.
`Cc1ccc(N2CSC3=C(C#N)C(c4cccs4)CC(=O)N3C2)cc1` (stereo unspecified) gave DRD3 antagonist -24, BRCA1 expr act 73%, RGS4 inh inconclusive, B2AR arrestin 0%, D3 ag 1 and PTHR1 ag inactive.
For C[C@@H](N)C(=O)O the results were RGS4 inh 21µM*! and D3 ag 1.
Screening CCCCNC(=O)COC(=O)c1c2c(nc3ccccc13)/C(=C/c1cccs1)CC2 returned DRD3 antagonist 11, BRCA1 expr act -47%, RGS4 inh -47%, B2AR arrestin 0%, D3 ag 69* and PTHR1 ag inactive.
For C=CCc1ccc(OCCOCCN(C)C)c(OC)c1 the results were DRD3 antagonist -71*, BRCA1 expr act 0%, RGS4 inh -22%, B2AR arrestin 0%, D3 ag -4 and PTHR1 ag -19%.
COc1ccccc1NC(=S)NNC(=O)c1cc(C)n(C)n1 was read as DRD3 antagonist -50*, BRCA1 expr act -14%, RGS4 inh -18%, B2AR arrestin 0%, D3 ag -4 and PTHR1 ag inactive.
Screening OC(Cc1ccncc1)c1ccccc1Cl (stereo unspecified) returned DRD3 antagonist 5, BRCA1 expr act -24%, RGS4 inh -17%, D3 ag 4 and PTHR1 ag -7%.
Screening Cc1cc(/C=C(\C#N)C(=O)Nc2ccccc2)c(C)n1-c1ccc(F)cc1 returned BRCA1 expr act 15%, RGS4 inh 26%, D3 ag -6 and PTHR1 ag 20%.
